IL-1B inflam inh = inhibitors of inflammasome signaling (IL-1 beta secretion); actives 4.7% (n = 360,000); activity change, % at 57.5 µM; THP-1 LPS/ATP IL-1B secretion, AlphaLISA, 16 h; stronger effect = lower value; in the data active means activity change below about -50%; inconclusive means mostly about -30% to -49%
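THP-1 cells pretreated 1 hr with compounds (up to 57.5 uM final), then stimulated with LPS (250 ng/mL final) plus ATP (1.25 mM final); secreted IL-1B measured by AlphaLISA after 16 hr, decreased signal indicating inhibition.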
uPA generation = inhibitors of cell surface uPA generation | cell surface uPA generation assay, qHTS | Potency, µM (series often up to 38.3 µM), without a hit: at the highest dose activity change, negative = inhibition, hits mostly inhibitors | actives 0.31% (n = 330,000); active means well fitted inhibition curve with a large enough effect; inconclusive means small, poorly fitted or top-dose-only effect; inactive means no such curve, though single readings can be large or run the other way; tested in mouse RAW 264.7 cells; further: potency means the concentration at half of the fitted maximal effect; nearly all actives have a fitted effect of over 55% in size
HT1080 IDH1KD tx = toxicity to HT-1080 IDH1 knockdown cells (counter line) | HT-1080 IDH1 knockdown viability, ATP luminescence, 48 h | actives 2% (n = 360,000) | Potency, µM (top dose mostly 46.1 µM), inactives show at the top dose activity, negative = toxicity, usual class: cytotoxic;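 further: potency means the concentration at half of the fitted maximal effect; 0% = DMSO wells and -100% = cell-free medium wells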
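HT-1080-IDH1KD cells (IDH1 knocked down), 750/well in RPMI with 5% FBS, treated with compound 48 h at 37 degrees C. Viability by CellTiter-Glo luminescence, normalised to DMSO and no-cell wells; concentration-response curves classed.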
HT1080-NT tox = kills 2HG-producing HT-1080-NT fibrosarcoma cells. HT-1080-NT fibrosarcoma viability, CellTiter-Glo ATP luminescence, 48 h. Potency, µM (titrated, usually from 46.1 µM), for the others: top-dose activity, negative = less viability, most hits filed as cytotoxic. actives 1.6% (n = 360,000);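 further: NT is the 2HG producing partner of a matched IDH1 knockdown line; potency means the concentration at half of the fitted maximal effect; 0% = DMSO-treated cells and -100% = media-only wells without cells; nearly all actives have a fitted effect of over 55% in size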
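Viability of the 2HG-overproducing fibrosarcoma line after 48 hours of compound exposure at 37 degrees C was determined by luminescence with CellTiter-Glo, and concentration-effect curves were then fitted and categorized.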
DT40 TDP1 no CPT = qHTS for Inhibitors of human tyrosyl-DNA phosphodiesterase 1 (TDP1): qHTS in cells in absence of CPT | Potency, µM (top dose mostly 46.2 µM), inactives show at the top dose activity change, negative = growth inhibition, hits mostly inhibitors | DT40 Tdp1-/- hTDP1 cells, no CPT, ATP luminescence, 48 h | actives 15% (n = 420,000); further: potency means the concentration at half of the fitted maximal effect; nearly all actives have a fitted effect of over 55% in size
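Growth of hTDP1-complemented DT40 Tdp1-knockout cells is measured by ATP luminescence after at least 48 hr compound exposure at 37 °C, with DMSO substituting for the 20 nM CPT used in the parallel screen.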
DT40 TDP1 CPT = growth inhibition of DT40 Tdp1-/-;hTDP1 cells with camptothecin (screen for TDP1 inhibitors); Potency, µM (series often up to 46.2 µM), for inactives: at the highest dose activity change, negative = growth inhibition, usual class: inhibitors; actives 12% (n = 420,000); chicken DT40 Tdp1-/-;hTDP1 cells + 20 nM CPT, ATP luminescence, 48 h; AID 686979; further: potency means the concentration at half of the fitted maximal effect; nearly all actives have a fitted effect of over 55% in size
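Chicken DT40 Tdp1-/- cells stably complemented with human TDP1 were seeded at 400 cells/well in medium containing 20 nM camptothecin, exposed to pin-transferred compounds, and grown at 37 °C for at least 48 hr. Viability was read as ATP luminescence.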
The depositor's hits bear a star; ? = inconclusive; nt = not tested or not shown; [ ] = dose if it differs, or a comment. Shown are actives, neighbours in structure and some others; about 19% of the full set was active somewhere. Unless noted, the call rests on the fitted dose curve; in most records, active means well fitted curve in the direction sought with a large enough effect; inconclusive means small, poorly fitted or top-dose-only effect, or another doubt; inactive means no such curve, though single readings can be large; an effect the other way counts as inactive or inconclusive. Unless noted, on the % scale 0 is the no-effect control and ±100 the full control effect.

SMILES	IL-1B inflam inh	uPA generation	HT1080 IDH1KD tx	HT1080-NT tox	DT40 TDP1 no CPT	DT40 TDP1 CPT
COc1cc(=O)n2c(c1C(=O)N(C)Cc1cscn1)CCN(Cc1ccc3c(c1)OCCO3)CC2	nt	nt	nt	nt	9.1%	20.2%
CCn1c(CNC(=O)Cc2ccc(OC)cc2)nnc1SCC(=O)c1ccc(Br)cc1	28.7	nt	-9.9%	2.2%	?	-18.3%
CCOC(=O)N1CCN(C(=O)c2ccc3c(=O)n(CCOC)c(=O)[nH]c3c2)CC1	-0.4	0.1%	5.4%	12.5%	6.7%	5.5%
O=C(Nc1cccc(C(F)(F)F)c1)c1ccc2sc([C@H]3C[C@H](O)[C@@H](CO)O3)nc2c1	32.1	nt	?	?	23.1µM*	?
c1ccc(-c2ccc(-c3csc4ncnc(Sc5nnnn5-c5ccccc5)c34)cc2)cc1	nt	nt	nt	nt	6.31µM*	7.08µM*
CCn1c(SCC(=O)N2CC(C)OC(C)C2)nc2c([nH]c3ccccc32)c1=O (centres undefined)	-1.5	-0.3%	-2.2%	-2.5%	?	-29.3%
COc1ccc(C2c3c(-c4ccccc4O)n[nH]c3C(=O)N2CCc2ccccc2)cc1 (centres undefined)	nt	nt	nt	nt	16.4µM*	?
CC(=O)Nc1ccc(CN2C(=O)C(C)ON=C2c2ccccc2-c2ccco2)cc1 (centres undefined)	0.4	nt	13.3%	?	?	?
CCc1ccc2[nH]c(=O)c(CN(Cc3ccc(F)cc3)C(c3nnnn3CCN3CCOCC3)C(C)C)cc2c1 (centres undefined)	23.8	nt	-26.8%	11.7%	?	?
CC(=O)c1ccc(S(=O)(=O)N2CCN(C(=O)CSc3ccc(C)c(C)c3)CC2)cc1	-1.2	-1.9%	-8.3%	-14.5%	?	?
COC(=O)[C@]12CCCCC=C1N(Cc1cccc3ccccc13)C(=O)[C@H](CC(=O)NCC1CCCCC1)C2	-14.9	nt	12.3%	14.8%	18.4µM*	?
Cc1ccc(NC(=O)C2CCN(S(=O)(=O)c3c(C)nn(C)c3C)CC2)c(Cl)c1	0.0	-18.1%	-1.7%	-1.8%	-14.9%	-15.5%
CC(NC(=O)Nc1ccc(Cl)c(Cl)c1)C(c1ccccc1)N1CCOCC1 (centres undefined)	-10.7	5.01µM*	?	23.1µM*	?	25.9µM*
COc1ccc(-c2csc(NC(=O)CSCC(=O)Nc3cc(C)on3)n2)cc1	17.3	2.0%	11.2%	3.1%	23.1µM*	?
Cn1ccc2c(/C=C/c3ccc(F)cc3)cc3c(c21)C1CCC3C1 (centres undefined)	16.1	nt	1.9%	0.0%	?	-16.3%
CCCCCCOc1ccc(OC(=O)c2ccncc2)cc1	11.9	-11.9%	16.4µM*	?	23.1µM*	13µM*
COc1ccc([N+](=O)[O-])cc1NCc1ccccc1	-88.9*	1.3%	-13.1%	-11.1%	?	?
CC(=O)Nc1ccc(C(=O)N2CCCCC2c2cc(C(=O)NCc3ccc(F)cc3)no2)cc1 (centres undefined)	-12.9	nt	1.8%	18.9%	-19.2%	-3.5%
CSc1nc(Cl)c(Cc2ccc(OC(C)C)cc2)c(N(C)C)n1	4.8	-0.2%	-3.1%	0.0%	16.4µM*	?
CCN(CCCn1c(=S)[nH]c2ccc(N3CCOCC3)cc2c1=O)c1ccccc1	10.9	10.4%	?	?	20.6µM*	11.6µM*
Cc1cc(Br)ccc1NC(=O)C1CCCN(S(=O)(=O)c2cccc3nonc23)C1 (centres undefined)	nt	nt	nt	nt	-40.4%	?
CC1(C)CC(=O)C(C=NCCO)=C(O)C1	3.8	5.1%	16.5%	26.1%	?	18.4µM*
C[C@]12CCC(=O)C[C@@H]1CC[C@@H]1[C@@H]2CC[C@]2(C)[C@@H](C(=O)COC(=O)CCC(=O)O)CC[C@@H]12	14.9	-1.1%	-0.3%	-0.9%	?	?
Cc1cc(Cl)ccc1NC(=O)/N=C1/NC(=O)CS1	-21.3	nt	1.4%	23.6%	-5.0%	-26.5%
CC(C)N1CCN(Cc2cc(F)ccc2-n2cccn2)CC1CCO (centres undefined)	10.3	0.4%	1.5%	-20.4%	-25.9%	43.4%
SMILES	IL-1B inflam inh	uPA generation	HT1080 IDH1KD tx	HT1080-NT tox	DT40 TDP1 no CPT	DT40 TDP1 CPT
Cc1ccc(S(=O)(=O)N2CCN(C(=O)COC(=O)/C=C/c3cccc([N+](=O)[O-])c3)CC2)c(C)c1	-9.2	0.8%	-2.0%	13.4%	16.4µM*	9.2µM*
CCOC(=O)N1CCC(NC(=O)c2cc3c(-c4ccc(OC)c(OC)c4)nn(C)c3s2)CC1	-8.5	-2.5%	-1.5%	-5.2%	20.6µM*	?
Cc1cc(C)c(S(=O)(=O)Nc2ccc3c4c(cccc24)CC3)c(C)c1	9.8	-8.8%	1.03µM*	?	3.66µM*	-101.0%
COc1ccc(N2CCN(C(=O)c3csc4ccccc34)CC2)cc1	-6.4	nt	11.6%	9.3%	?	-21.0%
COC(=O)c1cc2sccc2n1Cc1ccccc1	nt	nt	nt	nt	-14.7%	-7.0%
COCCCNC(CC(=O)Nc1cc(C)cc(C)c1)C(=O)O (centres undefined)	-13.5	-3.6%	7.5%	2.8%	20.8%	-7.7%
COc1cc2[nH]c(C(=O)Nc3ccc4c(c3)OCCO4)cc2c(OC)c1OC	-91.0*	-3.5%	-26.1%	-29.5%	?	16.4µM*
CC1CC(C)CN(CCOCCSc2ccccc2)C1 (centres undefined)	-13.5	-0.5%	6.4%	-0.4%	16.4µM*	?
O=C(Cn1cnc2scc(-c3ccc(F)cc3)c2c1=O)NCC(c1ccco1)N1CCCC1 (centres undefined)	-8.8	-4.8%	-2.0%	0.5%	-25.7%	-13.6%
Cc1ccccc1N(C(=O)CNC(=O)c1ccco1)C(C(=O)NC1CCCC1)c1ccncc1 (centres undefined)	15.0	5.6%	14.6%	1.2%	-4.8%	1.6%
COc1cc2c(cc1OC)C(c1cccs1)N(C(=O)c1cccc(S(=O)(=O)N(C)C)c1)CC2 (centres undefined)	-14.8	-4.4%	-9.8%	-17.9%	?	23.1µM*

Assay outcomes from PubChem BioAssay.
